Compound activity from PubChem.
aSyn 5UTR act: Activators working through SNCA 5'UTR binding (MLPCN); alpha-synuclein 5'UTR reporter, activators screen; activity score, % (tested at 7.5 µM), hits read low; 7.1% of 300,000 active; in the data active = activity score below about -60%
Large screens that a line does not name were inactive. These entries were drawn from the full list.

Cc1ccc(Cl)c(N/C=C/C(=O)c2ccccc2)c1	aSyn 5UTR act -143.6
COC(=O)c1ccc(N=Cc2c(C(F)(F)F)[nH][nH]c2=O)cc1	aSyn 5UTR act -135
Cc1noc(C)c1-c1nnc(-c2ccc(OC(F)(F)F)cc2)o1	aSyn 5UTR act -69
Cc1nc(S(=O)(=O)NC2CCCCC2)c(C#N)c(C)c1Cl	aSyn 5UTR act -91
CC1CCC(NC(=O)N(CCCl)N=O)CC1 (stereo not drawn)	aSyn 5UTR act -138
Cc1cc(N2Cc3ccccc3C2)ccc1C=O	aSyn 5UTR act -96
C=CCC1(CC=C)CCCN1C(=O)C1CCC(=O)N(CCc2ccc(OC)cc2)C1 (stereo not drawn)	aSyn 5UTR act -209.6
COc1cccc(N(C(=O)c2nc3nccc(C)n3n2)c2nc3ccccc3s2)c1	aSyn 5UTR act -185
N#CC1=C(N)Oc2c(ccc3ccccc23)C1c1cccs1 (stereo not drawn)	none
CCOC(=O)c1sc(Nc2ccccc2Cl)nc1C	aSyn 5UTR act -183.8
CSc1nc(Oc2ccc3ccccc3c2)c2sccc2n1	none
COc1cccc(Nc2ncnc3c2cnn3-c2cccc(C)c2)c1	aSyn 5UTR act -137
CCOC(=O)c1sc(NC(=O)Nc2ccccc2F)nc1C	none
CCOc1ccc2nc(S(N)(=O)=O)sc2c1	aSyn 5UTR act -176
[O-]/[N+](=C/c1cccnc1)c1ccc(Br)cc1	aSyn 5UTR act -95
O=C(NC1CCCCC1)c1ccc(-c2ccccc2[N+](=O)[O-])o1	aSyn 5UTR act -83.3
CSc1ccc(-c2sc(Nc3cccc4ccccc34)n[n+]2-c2ccccc2)cc1	aSyn 5UTR act -143.4
O=C(NC1CCCCC1)c1ccc([N+](=O)[O-])o1	aSyn 5UTR act -79.4
Cc1ccc(NC(=O)CSc2ccc(-c3ccc4c(c3)OCO4)nn2)cc1F	aSyn 5UTR act -76
NS(=O)(=O)c1ccc2nc(NC(=O)Nc3ccc(F)cc3)sc2c1	aSyn 5UTR act -98
Nc1cccc(/C=C/c2ccncc2)c1	aSyn 5UTR act -68.0
Cc1cc2ncn(/N=C/c3ccc([N+](=O)[O-])s3)c2cc1C	aSyn 5UTR act -117
COc1ccccc1NC(=O)C1=C(C)NC(=O)NC1c1ccccc1[N+](=O)[O-] (stereo not drawn)	aSyn 5UTR act -98
Cc1nc2cc(NCc3nc4ccccc4n3Cc3ccccc3)ccc2n1C	aSyn 5UTR act -96
Cc1cc(-c2ccccc2)nc(N/N=C/c2ccco2)n1	aSyn 5UTR act -126
Cn1c(-c2ccc3ccccc3n2)nc2cnccc21	aSyn 5UTR act -74.3
COc1ccc2cc(-c3nc4ccccc4n3C)c(=O)oc2c1	aSyn 5UTR act -209
Cc1cnc(C(=O)Nc2ccc(N3CCOCC3)cc2)cn1	aSyn 5UTR act -73.5
CN(C)C(=S)Nc1ccc(N2CCOCC2)cc1	aSyn 5UTR act -68
O=[N+]([O-])c1cccc(-c2nnc(SCc3cccnc3)o2)c1	aSyn 5UTR act -62
Cc1[nH]c2ccccc2c1-c1nc2ccccc2[nH]c1=O	aSyn 5UTR act -63
COc1ccc(C=C(c2nc3ccccc3s2)c2nc3ccccc3s2)cc1O	aSyn 5UTR act -281
COc1cc(/C=N/NC(=O)CN2CCOCC2)ccc1OCc1ccccc1	aSyn 5UTR act -96.6
Cc1nn2cc(-c3ccc(Cl)cc3)cnc2c1Cl	aSyn 5UTR act -144.4
Cc1cc(C(=O)Nc2sc(C)c(C)c2C#N)c(C)o1	aSyn 5UTR act -65
O=C(Nc1ccc2c(c1)OCO2)Nc1ccc2c(c1)OCO2	aSyn 5UTR act -129
Cn1cnnc1SCC(=O)Nc1ccc2nc(SCc3ccccc3)sc2c1	aSyn 5UTR act -142
Cn1c(=O)c2nc(-c3ccccc3)oc2c2ccccc21	aSyn 5UTR act -69
O=C(COC(=O)CCN1C(=O)/C(=C\C=C\c2ccccc2)SC1=S)Nc1ccc(Br)cc1	none
CCOC(=O)N/N=C/c1ccccc1F	aSyn 5UTR act -135
Cc1ccc(-c2nc3ccc(NS(=O)(=O)c4ccccc4)cc3[nH]2)o1	aSyn 5UTR act -174
O=C(NCC1CCCO1)c1ccc([N+](=O)[O-])o1 (stereo not drawn)	aSyn 5UTR act -90.0
C=CCN(C(=O)C1CSC2(C)CCC(=O)N12)c1nc(-c2ccccc2)cs1 (stereo not drawn)	aSyn 5UTR act -68
Cc1ccc(C(=O)NCCCc2ccccc2)c(Cl)c1	aSyn 5UTR act -100.2
CCc1ccc(/C=N/NC(=O)c2cc(-c3ccncc3)nc3ccccc23)s1	none
COc1cc(SC)ccc1C(=O)OCC(=O)N1CCCC1	aSyn 5UTR act -74
O=C(c1ccccc1)c1ccc2c(c1)OCCCO2	aSyn 5UTR act -64
Cc1ccc(O)c(NC(=O)c2cc([N+](=O)[O-])ccc2Cl)c1	aSyn 5UTR act -62
N/C(=N\OC(=O)c1ccco1)c1cccnc1	aSyn 5UTR act -78.4
CCOC(=O)c1ccc(N/C=C\C(=O)c2cccc(OC)c2)cc1	aSyn 5UTR act -131.3
O=C(N/N=C\c1c(O)ccc2ccccc12)c1cncc(Br)c1	none
Cc1ccc(Nc2nc(NCCO)c3ccccc3n2)cc1C	aSyn 5UTR act -76
Cc1nc(-c2ccc(C(=O)Nc3cccc(Br)c3)cc2)cs1	aSyn 5UTR act -143
CNC(=S)Nc1cccc(-c2cnc3ccccc3n2)c1	aSyn 5UTR act -144
Nc1nc(Nc2ccccc2F)sc1C(=O)c1ccccc1	aSyn 5UTR act -187.7
O=C(O)c1cccc(OCc2ccccc2Cl)c1	aSyn 5UTR act -188
COc1ccc(-c2nnc(NC(=O)c3ccc(S(=O)(=O)N4CCCc5ccccc54)cc3)o2)cc1	none
Fc1ccc2nc(N3CCCC3)sc2c1	aSyn 5UTR act -200
O=C1C(C=NCc2cccnc2)=C(O)c2ccccc21	aSyn 5UTR act -186
Cc1nc(C#N)c(N/N=C/c2cccc(Cl)c2)o1	aSyn 5UTR act -126
Fc1cccc(Cl)c1Cc1noc(/C=C/c2ccccc2)n1	aSyn 5UTR act -209
Cc1cccc(NC(=O)CCCc2ccccc2)c1	aSyn 5UTR act -172
CCc1ccc(NC(=O)c2ccccc2Br)cc1	aSyn 5UTR act -144.3
O=C(Nc1ccc2c(c1)OCO2)Nc1cnccn1	aSyn 5UTR act -98.3
Cc1c(OCc2ccccc2)c(=O)ccn1Cc1ccccc1	aSyn 5UTR act -111
Cc1ccc(-c2nc3ncccc3o2)cc1N	aSyn 5UTR act -106
c1ccc(CNc2nc(NCc3ccccc3)c3ccccc3n2)cc1	none
COc1cc(C(=O)Nc2cccc(-c3nc4cc(C)ccc4o3)c2)cc(OC)c1OC	aSyn 5UTR act -162.1
COc1ccc(Nc2nc(-c3sc(C)nc3C)cs2)c(OC)c1	aSyn 5UTR act -124
Cc1ccccc1C(=O)Oc1ccc2ccc(O)cc2c1	aSyn 5UTR act -162.2
Cn1c(-c2ccc(Cl)nc2)nc2ccccc21	aSyn 5UTR act -65.0
CCCCNC(=O)c1nnn(-c2ccccc2)c1N	aSyn 5UTR act -140.0
COC(=O)c1c(NC(=O)c2ccccc2)sc2c1CC(C)(C)OC2	aSyn 5UTR act -69.3
Cc1nc(Nc2ccccc2)sc1C(=O)Nc1ccccc1	aSyn 5UTR act -102.4
COCC1CCN(C(=O)c2cc(COc3ccccc3SC)on2)C1 (stereo not drawn)	aSyn 5UTR act -79.2
Cn1ccsc1=NC(=O)c1ccc(Cl)c([N+](=O)[O-])c1	aSyn 5UTR act -117
C/C(=N/NC(=O)c1ccoc1C)c1cccc(NC(=O)C(F)(F)F)c1	aSyn 5UTR act -128
Cc1csc(N/N=C\c2cccnc2)n1	aSyn 5UTR act -115.9
Cc1ccc(C2CC(c3ccccc3)=NN2C(=S)Nc2ccccc2)o1 (stereo not drawn)	aSyn 5UTR act -65
